Measurements from PubChem BioAssay AID1347165 (National Center for Advancing Translational Sciences (NCATS), 2019).
Out of some 220,000 compounds screened, about 5,700 (2.6%) were called active. Another 18% or so got no clear call; they are omitted. This is one part of a sample in which actives are shown more often than they occur. Calls come from the whole dose curve; as a rule, active = well fitted inhibition curve with a large enough effect; inconclusive = small, poorly fitted or top-dose-only effect; inactive = no such curve, though single readings can be large or run the other way.

Each compound was assayed against Lysine-specific demethylase 5B (Homo sapiens) (UniProt Q9UGL1) (assay: Primary screen for KDM5B Histone Demethylases FDH-coupled qHTS). Conditions: FDH-coupled NADH fluorescence (FDH is formaldehyde dehydrogenase); series mostly up to 57.7 µM; activity change, negative = inhibition: at the top concentration.
Lysine-specific demethylase 5B (Homo sapiens), sequence (Q9UGL1 whole entry, looked up, the tested form may be a part): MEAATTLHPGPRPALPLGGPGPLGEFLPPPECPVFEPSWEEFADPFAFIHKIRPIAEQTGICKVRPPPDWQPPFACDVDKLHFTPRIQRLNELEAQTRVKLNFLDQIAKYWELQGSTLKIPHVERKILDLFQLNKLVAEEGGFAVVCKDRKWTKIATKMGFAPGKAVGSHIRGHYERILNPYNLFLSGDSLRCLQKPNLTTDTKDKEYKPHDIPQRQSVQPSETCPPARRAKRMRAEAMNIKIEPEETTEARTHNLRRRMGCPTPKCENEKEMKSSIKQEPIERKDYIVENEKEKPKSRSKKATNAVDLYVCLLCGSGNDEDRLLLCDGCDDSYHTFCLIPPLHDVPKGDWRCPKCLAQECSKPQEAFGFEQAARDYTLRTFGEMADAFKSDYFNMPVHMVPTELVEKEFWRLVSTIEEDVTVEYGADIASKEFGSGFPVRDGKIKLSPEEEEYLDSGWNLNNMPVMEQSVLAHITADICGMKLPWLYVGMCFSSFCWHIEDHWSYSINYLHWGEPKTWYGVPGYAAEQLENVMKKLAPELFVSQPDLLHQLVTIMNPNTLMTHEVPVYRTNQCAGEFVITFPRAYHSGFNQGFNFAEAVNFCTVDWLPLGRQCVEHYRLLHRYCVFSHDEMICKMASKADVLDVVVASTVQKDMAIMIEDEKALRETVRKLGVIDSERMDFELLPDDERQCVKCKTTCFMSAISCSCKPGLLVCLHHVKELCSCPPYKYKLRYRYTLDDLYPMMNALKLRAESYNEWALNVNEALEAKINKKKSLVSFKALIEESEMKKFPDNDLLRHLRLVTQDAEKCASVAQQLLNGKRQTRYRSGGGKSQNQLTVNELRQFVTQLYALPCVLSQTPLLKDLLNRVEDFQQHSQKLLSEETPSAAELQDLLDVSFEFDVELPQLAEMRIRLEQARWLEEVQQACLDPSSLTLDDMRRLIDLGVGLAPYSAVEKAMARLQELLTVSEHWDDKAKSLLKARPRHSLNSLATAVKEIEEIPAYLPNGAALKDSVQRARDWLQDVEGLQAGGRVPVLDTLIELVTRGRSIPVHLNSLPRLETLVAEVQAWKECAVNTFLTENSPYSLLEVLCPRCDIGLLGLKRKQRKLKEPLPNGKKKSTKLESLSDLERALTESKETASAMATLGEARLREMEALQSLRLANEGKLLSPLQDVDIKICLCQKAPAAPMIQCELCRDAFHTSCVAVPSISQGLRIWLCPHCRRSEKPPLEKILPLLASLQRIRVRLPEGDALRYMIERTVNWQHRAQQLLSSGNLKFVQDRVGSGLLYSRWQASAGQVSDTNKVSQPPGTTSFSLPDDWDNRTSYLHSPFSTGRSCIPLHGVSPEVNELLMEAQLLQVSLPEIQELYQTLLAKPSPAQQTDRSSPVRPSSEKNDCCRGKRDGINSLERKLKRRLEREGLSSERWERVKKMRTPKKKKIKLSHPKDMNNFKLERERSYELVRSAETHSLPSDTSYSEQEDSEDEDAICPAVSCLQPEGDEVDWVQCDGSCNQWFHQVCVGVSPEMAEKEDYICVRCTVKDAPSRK
How it was run: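 Inhibition is measured as reduced NADH fluorescence generation from FDH coupling to formaldehyde release. Truncated KDM5BΔAP at 200 nM final acts on H3K4me3 peptide (12.5 µM in substrate mix) in pH 7.5 HEPES buffer with Tween-20, 30 min, room temperature.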
Note: nearly all actives have a fitted effect of over 70% in size.
Potency is the fitted concentration of half-maximal effect.
Throughout, for activity change, negative = inhibition: 0% is about no effect.

Activity change, negative = inhibition, inactive:
CCN(CC)S(=O)(=O)c1ccc(-c2csc(-c3cccc(OC)c3OC)n2)cc1 6.59%
CCOc1ccccc1NC(=O)NC1CCCCCCC1 25.5%
Cc1ccccc1NC(=S)NNC=O 26.2%
Cc1ccccc1/C=C1\Oc2cc(OS(C)(=O)=O)ccc2C1=O -4.69%
O=C(Cc1cccc(F)c1)NC1CCC(c2ccccc2)CC1 (stereo unspecified) -0.961%
CCOc1ccccc1NC(=O)Cc1c(C)[nH]n(-c2nc(-c3ccccc3)cs2)c1=O -0.446%
CNCCCNC(=O)C(=O)Nc1cccc2[nH]ccc12 77.9%
Cc1ccccc1OCc1nnc(SCC(=O)c2ccc(Cl)cc2)n1C -16.4%
Cc1ccc(C)c(N2CCN(C(=O)Cn3nc(C)c4sc5ccccc5c4c3=O)CC2)c1 -5.55%
Cc1nn(CC(=O)O)c(=O)c2nc(C(C)C)sc12 2.56%
COc1ccccc1NC(=O)C1CCN(c2nc3ccccc3nc2OC)CC1 35.1%
Cc1cc(Cl)ccc1-c1ccc(CN)cc1 -4.89% [at 149 µM]
COCCNC(=O)C1CCN(S(=O)(=O)c2ccc3c(ccn3C)c2)CC1 18.1%
N#Cc1ccccc1Sc1ccccc1C(=O)NC1CCCCC1 17.8%
N#Cc1cccnc1-c1cccc(C(=O)O)c1 19.4% [at 149 µM]
Cc1ccc(C(=O)NCc2nc(C)cs2)cn1 9.74%
CC(C)C1=C/C(=C/c2ccccc2)C(C)/C(=C/c2ccccc2)C1=O (stereo unspecified) -32%
CC1CCC2(CC1)NC(=O)N(CC(=O)NCc1ccco1)C2=O (stereo unspecified) 10.1%
Cc1ccccc1NC(=O)CN1C(=O)C(C)(C)c2ccccc21 -4.69%
CCn1c(=O)c2ccccc2n(CC(=O)Nc2ccccc2C(F)(F)F)c1=O 2.98%
CCNC(=O)NC(=O)C(C)Sc1nc(-c2ccccc2)c(-c2ccccc2)o1 (stereo unspecified) -0.479%
Cc1nc2cc(NC(=O)c3ccc(C(=O)c4ccccc4)cc3)ccc2o1 3.23%
Cc1ccccc1N(C)C1CN(Cc2cccc3ccccc23)C1 8.42% [at 149 µM]
CN(Cc1cccc2ccccc12)C1CCc2ccccc21 (stereo unspecified) -26.7% [at 86.2 µM]
Cc1oc(-c2cccs2)nc1CC(=O)N1CCC2(CC1)NC(=O)NC2=O -260%
COc1ccc(NC(=O)O[C@@H]2CO[C@H]3[C@@H]2OC[C@@H]3NC(=O)C2CCCCC2)cc1 0.55% [at 86.2 µM]
O=C(Nc1ccccc1)O[C@@H]1CO[C@H]2[C@@H]1OC[C@@H]2NS(=O)(=O)c1cccc2cccnc12 -31.2%
COc1ccc(NC(=O)O[C@@H]2CO[C@H]3[C@@H]2OC[C@@H]3NC(=O)NC2CCCCC2)cc1 -26.3% [at 86.2 µM]
CC(C)(C)c1ccnc(N[C@H]2CO[C@H]3[C@@H]2OC[C@@H]3NC(=O)CC2(CC(=O)O)CCCC2)n1 -9.63%
CC(C)(C)c1ccnc(N[C@H]2CO[C@H]3[C@@H]2OC[C@H]3OC(=O)Nc2cccc(C(F)(F)F)c2)n1 -8.49%
COCC(=O)N[C@H]1CO[C@H]2[C@@H]1OC[C@@H]2Nc1nccc(C(C)(C)C)n1 2.28% [at 86.2 µM]
CN(C)C[C@@H]1CN(c2ccncn2)C[C@H]1NC(=O)c1cc(C2CC2)[nH]n1 -3.97%
O=Cc1cc(Cl)ccc1O 16.4%
COc1cccc(NC(=O)COc2cc(C)cc3oc(=O)cc(C)c23)c1 -1.19%
Cc1cn2nc(C(=O)NCc3cccs3)cc2c(N2CCCC2)n1 -2110%
Cc1ccc2[nH]cc(CCNC(=O)c3ccccc3C)c2c1 6.05%
COC(=O)c1cccc(NC(=O)N2CCC3(CCC(=O)N(Cc4ccccc4)CC3)CC2)c1 -8.76%
COc1cccc(CNC(=O)CC(C)CC(=O)O)c1 (stereo unspecified) -3.92%
C=CCNC(=O)c1cn2c(n1)CN(C(=O)c1ccccc1F)CC2 14.7% [at 149 µM]
O=[S+]1([O-])NCC2(CCCN(Cc3ccncc3)C2)Oc2ncccc21 (stereo unspecified) -20% [at 115 µM]
COc1ccccc1C1=NS(=O)(=O)N(C)C(C(=O)N2CCN(Cc3ccccc3)CC2)=C1 -13.6%
CCOc1ccc(C(=O)Nc2ccc3oc(C)nc3c2)cc1OCC -8.51%
CCC(C(=O)Nc1ccc2c(c1)CN(Cc1cc(F)cc(F)c1)C(=O)CO2)c1ccccc1 (stereo unspecified) -6.69%
O=C(NCc1ccc(Cl)nc1)c1c[nH]c2cccnc12 -18.6% [at 149 µM]
O=C(Nc1ccsc1)N[C@H]1C[C@H]2C(=O)NC[C@@H](CCC(=O)N3CCC(O)CC3)N2C1 -27.4% [at 86.2 µM]
CCOC(=O)CN1C(=O)C2(CC(=O)Nc3[nH]ncc32)c2ccccc21 (stereo unspecified) 5%
Cc1occc1C(=O)NC1CCCN(Cc2ccc(CC(C)C)cc2)C1 (stereo unspecified) 21.5%
O=C(NC1CCN(c2cc(-c3ccc(F)cc3)[nH]n2)C1)c1ccc2c(c1)OCO2 (stereo unspecified) -28%
COc1ccc(-c2c3c(=O)n(C)c(=O)n(C)c3c3n2C(C)(C)COC3c2cccc(OC)c2)cc1 (stereo unspecified) 9.3%
COc1ccc(NC(=O)c2cnc3ccccc3n2)c(OC)c1 -11.9%
O=C(c1ccc(Cl)cc1)N(Cc1ccco1)c1ccc(O)cc1 -4.06%
N#CCCN1CCN(C(=O)c2cn3ccnc(-c4ccc(F)cc4)c3n2)CC1 -25.6%

Potency, active:
Cc1ccc(C(=O)N2CCC3(CC2)CC(=O)c2ccccc2O3)cc1 25.1 µM
CC(C)CNc1ccc2nnc(-c3ccccn3)n2n1 31.6 µM
COc1ccc2cc(-c3[nH]ncc3CN3CCN(c4cccc(C)n4)CC3)ccc2c1 28.2 µM
COC(=O)[C@@H]1Cc2c([nH]c3ccccc23)[C@H]2C[C@@H](NCCN3CCOCC3)C[C@@H](c3ccccc3F)N21 17.8 µM
CCc1noc(-c2ccn3c(CNC(=O)c4ccco4)nnc3c2)n1 28.2 µM
Cc1cn2nc(C(=O)Nc3cc(F)cc(F)c3)cc2c(N(C)Cc2ccccc2)n1 25.1 µM
c1cc(-c2ccc3c(c2)OCCCO3)n2ncnc2n1 15.8 µM
Cc1ccccc1CNC(=O)CN1C(=O)C2(CCNCC2)Nc2ccccc21 14.1 µM
CC(C)(C)c1ccc(C(=O)Nc2nc3c(s2)C[C@@H]2[C@](C)(CO)[C@H](O)CC[C@@]2(C)[C@@H]3CC(=O)NCc2cccs2)cc1 14.1 µM
Cc1ccccc1-c1cc(C(=O)NCCN2CCNC2=O)c2c(c1)N(C)CCO2 39.8 µM
Cc1nc2scc(CC(=O)NC(C)C)n2c(=O)c1-c1cc(C)n(-c2cccc(Cl)c2)n1 28.2 µM
O=C(NC1CC1)c1ccc2c(c1)C1(CCN(CC3CC3)C1)CN2Cc1ccccc1 (stereo unspecified) 31.6 µM
O=C(c1cccc2[nH]ccc12)N1C[C@@H](CO)[C@H](c2ccccn2)C1 17.8 µM
CCCn1cnc2c1CN(S(=O)(=O)Cc1ccccc1)[C@H](C(=O)OC)C2 39.8 µM
